Screening results as filed in PubChem BioAssay.
RXFP1 ag – RXFP1 (human) receptor agonism; Q9HBX9; HEK293T-RXFP1 cAMP TR-FRET, 30 min; response scale: percent of porcine relaxin response, buffer zero; Potency, µM (doses to about 57.5 µM), inactives show at the highest dose activation, usual class: activators; 0.3% of 370,000 active; note: potency is the fitted concentration of half-maximal effect; % is set by controls: 0 for no effect and ±100 for the full control effect; nearly all actives have a fitted effect of over 60% in size
Target sequence (Q9HBX9 whole entry, looked up): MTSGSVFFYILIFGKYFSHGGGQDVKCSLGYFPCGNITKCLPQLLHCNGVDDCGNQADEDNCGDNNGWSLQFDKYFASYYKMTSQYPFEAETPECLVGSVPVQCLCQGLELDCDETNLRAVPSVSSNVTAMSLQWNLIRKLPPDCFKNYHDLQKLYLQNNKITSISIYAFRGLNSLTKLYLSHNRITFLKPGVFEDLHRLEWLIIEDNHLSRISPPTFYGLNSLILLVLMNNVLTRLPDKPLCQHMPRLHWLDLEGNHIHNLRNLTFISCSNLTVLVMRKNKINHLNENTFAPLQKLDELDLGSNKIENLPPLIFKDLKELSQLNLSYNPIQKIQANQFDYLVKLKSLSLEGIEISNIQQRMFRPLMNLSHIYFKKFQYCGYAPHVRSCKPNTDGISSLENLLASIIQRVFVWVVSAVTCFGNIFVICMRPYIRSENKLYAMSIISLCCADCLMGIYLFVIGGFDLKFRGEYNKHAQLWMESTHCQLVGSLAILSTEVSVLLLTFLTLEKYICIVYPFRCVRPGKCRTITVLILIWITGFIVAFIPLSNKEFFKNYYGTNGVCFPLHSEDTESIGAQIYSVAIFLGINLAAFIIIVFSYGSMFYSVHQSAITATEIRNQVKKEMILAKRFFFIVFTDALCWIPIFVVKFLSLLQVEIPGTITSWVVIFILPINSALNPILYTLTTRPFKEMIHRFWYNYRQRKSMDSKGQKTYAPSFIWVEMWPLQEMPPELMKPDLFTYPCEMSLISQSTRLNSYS
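HEK293T cells stably expressing RXFP1 were pretreated with the PDE4 inhibitor Ro 20174, exposed to compounds for 30 min at 37C, lysed, and cAMP was read by TR-FRET. Data normalized to buffer (basal) and 29 nM porcine relaxin (100%).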
RXFP1 antag – antagonists of human relaxin receptor RXFP1; HEK293-RXFP1, relaxin-stimulated cAMP HTRF, 30 min; hits give low values; activity change, negative = inhibition, % at 57.5 µM; 0.59% of 350,000 active; AID 1259400;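 active = activity change of -60% or lower, but not beyond a set lower limit; inconclusive = change between -60% and -40%, or beyond the set limit; inactive = change above -40%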; note: % is set by controls: 0 for no effect and ±100 for the full control effect
BRCA1 expr act – BRCA1 expression activation; MCF7-BRCA1-FFLuc reporter, luminescence, 48 h; response scale: scaled: vehicle 0%, 10 µM genistein 100%; Potency, µM (doses to about 46.1 µM), for the others: top-dose activation, most hits filed as activators; 1.1% of 380,000 active; AID 624202; note: potency is the fitted concentration of half-maximal effect; nearly all actives have a fitted effect of over 80% in size
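Using MCF7 cells harboring a BRCA1 firefly luciferase reporter, plated 2 h before compound pinning, the screen measured luminescence after 48 h incubation. Responses were normalized to DMSO and 10 microM genistein, then fitted for concentration-effect.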
IL2 activator – IL-2 activation. IL-2 activation reporter assay, cell-based qHTS; stimulated with anti-CD3/CD4/CD28 beads; in transgenic mouse T cells. activation, % (series mostly up to about 46 µM). 0.065% of 360,000 active; in the data active = activation above about 50%; inconclusive = mostly about 30% to 49%; note: 0% is about no effect
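EGFP and DsRed fluorescence is measured by plate cytometry in unstimulated transgenic mouse T cells exposed to compound for 60 minutes, then stimulated 18 hours at 37 degrees C with anti-CD3/anti-CD4 beads plus anti-CD28.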
NPSR antag – neuropeptide S receptor (human) antagonism, cAMP | Q6W5P4 | Potency, µM (highest dose often 38.3 µM), inactives show at the highest dose activity change, negative = inhibition, usual class: inhibitors | 1% of 220,000 active | CHO-NPSR cells, cAMP TR-FRET, antagonist mode | AID 1461; note: potency is the fitted concentration of half-maximal effect; % is set by controls: 0 for no effect and ±100 for the full control effect; nearly all actives have a fitted effect of over 50% in size
Giardia killer – kills Giardia lamblia. activity change, % at 7.66 µM, hits read low. Giardia lamblia trophozoite viability. AID 540267. 0.15% of 340,000 active; in the data active = activity change below about -80%; inconclusive = between about -30% and that limit;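 note: parasites exposed to compound for two days anaerobically before the ATP read; % is set by controls: 0 for no effect and ±100 for the full control effect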
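Luminescence from cellular ATP indicates surviving trophozoites (100 cells/well) following 48 hrs anaerobic compound treatment at 37 deg C; signal develops 15-30 min at room temperature.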
Starred values were filed as active, the others as inactive; u = inconclusive; x = no result shown; [ ] = dose if it differs, or a comment. Compounds with a hit are over-represented: about 1.9% of the library has one in this group of screens. Unless noted, calls come from the whole dose curve; as a rule, active = well fitted curve in the direction sought with a large enough effect; inconclusive = small, poorly fitted or top-dose-only effect, or another doubt; inactive = no such curve, though single readings can be large; an effect the other way counts as inactive or inconclusive.

SMILES	RXFP1 ag	RXFP1 antag	BRCA1 expr act	IL2 activator	NPSR antag	Giardia killer
Cc1nn(-c2ccccc2)c(-n2cccc2)c1C(=O)NCCc1ccc(Cl)cc1	-1%	x	-14%	x	x	x
CCOC(=O)c1c(-c2ccc(F)cc2)csc1NC(=O)C1CC=CCC1C(=O)O (stereo not given)	6%	2	-18%	0	-22%	-16
Cc1ccc(C(=O)Nc2cccc3ccccc23)o1	x	-14	0%	0	x	-2
CCC(CC)NC(=O)c1cccc([N+](=O)[O-])c1C	6%	0	9%	2	5%	3
Cc1ccc(Cn2nc(C)cc2C(=O)Nc2ccccc2Cl)cc1	1%	9	4µM*	-1	x	-1
CC(C)CCn1cnc2c(cnn2-c2ccc(F)cc2)c1=O	-2%	-4	8.9µM*	1	-17%[46.1 µM]	29
COc1cccc(CN(C(=O)c2oc3cc(C)ccc3c2C)C2CCS(=O)(=O)C2)c1 (stereo not given)	-2%	-16	x	x	x	x
COc1cc2nc(N3CCCN(C)CC3)nc(Nc3ccncc3)c2cc1OC	x	x	-48%	x	x	x
Cc1ccc(-c2noc(C3CCCCC3)n2)cc1	-3%	-3	10µM*	0	-13%[46.1 µM]	1
Cc1ccc(N2CC(NC(=O)c3ccco3)CC2=O)cc1 (stereo not given)	3%	1	x	x	x	x
Cc1cnc(NS(=O)(=O)c2ccc(N)cc2)nc1	x	15	x	x	x	x
CCOC(=O)c1c(NC(=O)c2ccc(S(=O)(=O)N3CCC(C)CC3)cc2)sc2c1CCN(C)C2	-36%	-63*	x	x	x	x
O=C(NCCOCCn1c(=O)oc2ccccc21)Nc1ccc(Cl)cc1	-1%	x	-5%	x	x	x
CCCc1cc(-c2[nH]ncc2-c2ccc(C(=O)OCC)o2)c(O)cc1O	4%	-33	-58%	-2	u	3
O=C(COc1cccnc1[N+](=O)[O-])Nc1ccc2c(c1)CCC2	-1%	0	66%	-1	10%	u
CCOC(=O)N1CCN(S(=O)(=O)c2c(C)nc3scc(C)n3c2=O)CC1	14µM*	18	-3%	2	x	10
Cc1cnc(NC(=O)c2ccc3c(c2)OCCO3)s1	3%	8	u	0	x	-91*
Cc1cccc(NC(=O)Cc2noc3ccccc23)c1	1%	-6	11µM*	-1	u	9
CSc1cccc(NC(=S)N(CCCN2CCCC2)Cc2cccs2)c1	0%	-7	-23%	-1	-23%	5
O=C(CSc1nc(=O)n2cc(Cl)ccc2n1)Nc1ccc2c(c1)OCCO2	11%	-5	-18%	-1	x	-1
COc1cc(NS(=O)(=O)c2ccc(OC)c(C)c2C)c(OC)cc1Cl	1%	-9	-64%	0	20µM*	-8
COc1ccc(-c2nnc(NC(=O)c3ccc(S(=O)(=O)N4CCCc5ccccc54)cc3)o2)cc1	2%	-65*	-89%	-2	-16%[46.1 µM]	-10
COc1ccc(Oc2nccc(-c3ccccc3)c2C#N)cc1	2%	-27	5µM*	0	-19%[46.1 µM]	-10
CCNC(=S)N/N=C/c1cc(C)n(-c2ccc(Cl)cc2)c1C	0%	-18	84%	-1	-22%	-21
Clc1ccccc1CSc1nnc(-c2ccncc2)o1	0%	-7	8.9µM*	-2	-10%[46.1 µM]	-5
SMILES	RXFP1 ag	RXFP1 antag	BRCA1 expr act	IL2 activator	NPSR antag	Giardia killer
C[C@@H](CN1CC(=O)NC(=O)C1)N1CC(=O)NC(=O)C1	x	-15	x	x	x	x
NC(N)=Nc1ccc(/C=C2\C=Cc3ccccc32)cc1	x	x	-43%	x	x	x
O=C(NCCSc1ccccc1)c1cncc(Br)c1	1%	-13	7.9µM*	0	-7%[46.1 µM]	1
C[C@H]1[C@H](NC(=O)/C(=N/OC(C)(C)C(=O)O)c2csc(N)n2)C(=O)N1S(=O)(=O)O (stereo in doubt)	x	9	x	x	x	x
CNc1ccc(C=O)cc1Cl	x	x	32%	x	x	x
CCCc1cc(=O)n2[nH]c(-c3ccc(Cl)cc3)cc2n1	-2%	4	7.1µM*	0	x	-12
CC12C(=O)N(c3nccs3)C(=O)C1(C)C1CCC2O1 (stereo not given)	x	-1	0%	0	x	-6
COc1cc(C(=O)Nc2ccc3oc(-c4ccccc4)nc3c2)cc(OC)c1OC	2%	-60*	x	x	x	x
CC(=O)c1ccc(N(CC(=O)NC2CCCC2)C(=O)c2csnn2)cc1	0%	-82*	10%	1	x	15
O=C1NC(=S)S/C1=C/c1ccc(N2CCOCC2)o1	0%	-28	30%	1	13µM*	-15
O=C(NC(=S)Nn1cnc2c(cnn2-c2ccccc2)c1=O)c1ccc(Cl)cc1	-1%	-72*	1%	-1	3%	-19
COCCNC(=O)c1cc2oc3ccccc3c2n1C	-1%	-16	10µM*	-3	-8%[46.1 µM]	0
Cc1cc(N=NC(=O)c2ccccc2O)c2ccccc2c1O	1%	-11	5.6µM*	-2	-17%	-22
O=C(CN1CCOCC1)NNc1c2ccccc2nc2ccccc12	-5%	-62*	21%	0	u	3
CN(C)/C=C1\SC(=S)N(c2ccc(Br)cc2)C1=O	0%	x	10µM*	-3	-20%	4
CCOc1ccc(NC(=O)CCS(=O)(=O)c2cc3c4c(c2)CCN4C(=O)CC3)cc1	1%	x	3%	x	x	x
Cn1nc(-c2ccccc2F)c2cc(C(=O)N3CCN(c4ccccc4F)CC3)sc21	2%	-16	x	x	x	x
CCN1C(=NCc2cc(OC)c(OC)c(OC)c2)N[C@@H](c2cccc(F)c2)C(C(=O)OC)=C1C	0%	x	x	x	x	x
Cc1nc(-c2ccc(NC(=O)c3ccco3)cc2)cs1	-1%	5	u	3	x	-98*
Cc1ccc2[nH]c3c(=O)n(N)c(C)nc3c2c1	3%	4	16%	0	15%	-27
O=C(O)CCCn1c(O)c(C=C2N=c3ccccc3=N2)sc1=S	0%	-17	-52%	-1	-34%	-18
CC1CCCCC12NC(=O)N(CC(=O)NCc1cccs1)C2=O (stereo not given)	x	4	-1%	0	x	x
O=[N+]([O-])c1cccc(COc2ncnc3cc([N+](=O)[O-])ccc23)c1	28µM*	36	-17%	0	10%	-15
Cc1nn2c(N)c(C#N)cnc2c1-c1ccc(Cl)cc1	16%	x	-27%	-3	7.9µM*	-8
C(=C\c1c[nH]c2ccccc12)/c1ccc2ccccc2n1	x	x	-1%	x	x	x
CS(=O)(=O)c1nc(-c2ccco2)cc(C(F)(F)F)n1	0%	x	x	x	10µM*	x
COc1ccc(C(NC(=O)COc2ccc(C#N)cc2)c2ccc(OC)cc2)cc1	x	x	5%	x	x	x
CN(C)CCCNc1oc(/C=C/c2ccccc2)nc1C#N	u	-7	-2%	0	-42%	-4
CCCCN(CC)C(=O)CSc1nc2n[nH]c(C)c2c(=N)n1-c1ccc(CC)cc1	3%	u	x	x	x	x
